Screening results: PubChem BioAssay, National Center for Advancing Translational Sciences (NCATS)
rTrxR1 inhibitor: rat TrxR1 inhibition; recombinant rTrxR1, NADPH fluorescence consumption, selenite substrate; Potency, µM (highest dose often 114 µM), most hits filed as inhibitors; actives 1% (n = 390,000); further: nearly all actives have a fitted effect of over 65% in size
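Rat TrxR1 (90 nM in the dispensed reagent) was pre-reduced with 400 uM NADPH for 5 min at room temperature, then incubated with compound for 15 min. After 400 uM selenite was added, NADPH fluorescence (Ex 340/Em 450 nm) was followed for 8 min.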
Vif-A3G inh: Vif-A3G binding inhibition; Potency, µM (titrated, usually from 46.1 µM), hits mostly inhibitors; Q9HC16; AID 602310; actives 0.076% (n = 410,000); HeLa A3G-eYFP + Vif (tagged APOBEC3G with the HIV-1 protein that degrades it), YFP fluorescence, overnight; further: nearly all actives have a fitted effect of over 60% in size
Target sequence (Q9HC16 whole entry, looked up): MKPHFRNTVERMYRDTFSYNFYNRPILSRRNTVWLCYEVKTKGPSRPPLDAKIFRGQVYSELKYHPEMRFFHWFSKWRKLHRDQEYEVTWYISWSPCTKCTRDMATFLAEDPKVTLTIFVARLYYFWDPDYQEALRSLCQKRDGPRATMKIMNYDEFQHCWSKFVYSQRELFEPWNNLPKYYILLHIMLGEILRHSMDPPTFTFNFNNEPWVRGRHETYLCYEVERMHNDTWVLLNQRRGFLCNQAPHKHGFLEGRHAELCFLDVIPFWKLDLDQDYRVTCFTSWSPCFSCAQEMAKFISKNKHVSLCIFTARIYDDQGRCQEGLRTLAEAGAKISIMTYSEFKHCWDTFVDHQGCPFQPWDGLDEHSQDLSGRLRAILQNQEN
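Read-out is eYFP fluorescence (Ex 488/Em 500-530) from Vif-expressing HeLa A3G-eYFP cells; more signal means A3G escaped Vif-mediated degradation. Cells plated overnight, compound pinned in, incubated overnight at 37 deg C.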
VDR inh: blocks the human vitamin D receptor; P11473; VDR-SRC2-3 peptide fluorescence polarization, 2 h; Potency, µM, usual class: inhibitors; actives 0.93% (n = 400,000); AID 504847
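Two reagent solutions held at 4 deg C in the dark were dispensed, compounds pinned at 23 nl, and the mixture incubated 2 h at room temperature. Read-out: fluorescence polarization of VDR–SRC2-3 peptide binding.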
TrxR1 substrate: substrates of rat thioredoxin reductase 1 | purified TrxR1 substrate turnover, NADPH consumption readout | actives 0.01% (n = 390,000) | Potency, µM (highest dose often 114 µM) | O89049; further: nearly all actives have a fitted effect of over 50% in size
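Rat TrxR1, dispensed at 90 nM, was prereduced with 400 uM NADPH (final) for 5 min at ~22 deg C, then incubated with compound 15 min before 400 uM selenite. A first-read NADPH fluorescence drop versus no-compound background flagged substrates.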
Vif-A3F inh: Vif-A3F binding inhibition; HeLa A3F-eYFP + Vif (tagged APOBEC3F with the HIV-1 protein that degrades it), YFP fluorescence increase; Potency, µM (top dose mostly 46.1 µM); actives 0.2% (n = 390,000); AID 602313; further: nearly all actives have a fitted effect of over 65% in size
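Fluorescence increase (Ex 488/Em 500-530) after overnight compound treatment at 37 deg C flags inhibition of Vif-driven A3F-eYFP loss in stable HeLa A3F-eYFP/Vif cells seeded overnight beforehand.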
TRb-SRC2 inh: disrupts human TRb binding to SRC2 peptide in AlphaScreen; shares compounds with rTrxR1 inhibitor; AlphaScreen TRb LBD-SRC2 peptide binding, luminescence; Potency, µM; actives 50% (n = 30); AID 2444; calls by dose curve
HepG2 viability: reduces HepG2 viability in TRb-SRC2 counter-screen. shares compounds with rTrxR1 inhibitor. HepG2 viability, ATP luminescence (CellTiter-Glo), 72 h. Potency, µM. actives 50% (n = 40). AID 2447; calls by dose curve
AR SRC2 FP: AR-SRC2 (human) interaction inhibition, selectivity; shares compounds with rTrxR1 inhibitor; AR-LBD Tx-SRC2-3 fluorescence polarization, 3 h; calls only; 25 tested, under 10 active; call rule not given here
PPARg-DRIP2 inh: selectivity of TRb-SRC2 inhibitors: human PPARgamma coactivator binding inhibition | shares compounds with rTrxR1 inhibitor | PPARg LBD / Texas Red DRIP-2 peptide, fluorescence polarization, 3 h | Potency, µM | 25 tested, under 10 active | AID 2449; calls by dose curve
VDR SRC2 FP: selectivity of TRb-SRC2 inhibitors: human vitamin D receptor-SRC2 inhibition; shares compounds with rTrxR1 inhibitor; VDR LBD/SRC2-3 peptide, fluorescence polarization, 3 h; Potency, µM; 25 tested, under 10 active; AID 2455; calls by dose curve
TRb-SRC2 FP Fluo: disrupts human TRb binding to fluorescein-SRC2 peptide | AID 2487 | 20 tested, under 10 active | Potency, µM | shares compounds with rTrxR1 inhibitor | TRb LBD / fluorescein-SRC2 peptide, fluorescence polarization; call rule not given here
Large screens that a line does not name were inactive (follow-up assays come after a bar, where shown); ! = repeats disagree. Shown are actives, neighbours in structure and some others; about 1.8% of the full set was active somewhere. Unless noted, the call rests on the fitted dose curve; in most records, active means well fitted curve in the direction sought with a large enough effect; inconclusive means small, poorly fitted or top-dose-only effect, or another doubt; inactive means no such curve, though single readings can be large; an effect the other way counts as inactive or inconclusive.

Clc1ccc(-c2ccc(-c3nn4c(-c5ccco5)nnc4s3)o2)cc1	rTrxR1 inhibitor inconclusive
Cn1cccc1C(=O)NC(=O)COC(=O)c1ccc(S(C)(=O)=O)c([N+](=O)[O-])c1	rTrxR1 inhibitor 4.47µM!, VDR inh inconclusive | TRb-SRC2 inh 26.8µM | HepG2 viability inconclusive | AR SRC2 FP inactive | PPARg-DRIP2 inh 51.6µM | VDR SRC2 FP inconclusive | TRb-SRC2 FP Fluo inconclusive
O=C(Nc1ccc(OC(F)F)cc1)c1ccccn1	none
O=S(=O)(c1ccccc1Br)N1CCN(c2nc(-c3ccccc3)nc3ccccc23)CC1	none (no result: Vif-A3F inh)
CS(=O)(=O)c1ccc(C(=O)OCC(=O)NC(=O)NC2CCCCC2)cc1[N+](=O)[O-]	rTrxR1 inhibitor 7.08µM, VDR inh inconclusive (no result: Vif-A3F inh) | TRb-SRC2 inh 16.7µM | HepG2 viability inactive | AR SRC2 FP inactive | PPARg-DRIP2 inh inconclusive | VDR SRC2 FP 48.7µM | TRb-SRC2 FP Fluo 13.9µM
CS(=O)(=O)c1ccc(C(=O)OCC(=O)NCC2CCCO2)cc1[N+](=O)[O-] (centres undefined)	rTrxR1 inhibitor 3.55µM (no result: Vif-A3F inh) | TRb-SRC2 inh inactive | HepG2 viability inconclusive | AR SRC2 FP inactive | PPARg-DRIP2 inh inactive | VDR SRC2 FP inactive | TRb-SRC2 FP Fluo inactive
CC(C)(C)c1cc(CCC(=O)NN)cc(C(C)(C)C)c1O	none
Cc1ccc(F)cc1NC(=O)COC(=O)c1ccc(S(C)(=O)=O)c([N+](=O)[O-])c1	rTrxR1 inhibitor 2µM, Vif-A3G inh inconclusive (no result: Vif-A3F inh) | TRb-SRC2 inh inactive | HepG2 viability 12.5µM | TRb-SRC2 FP Fluo inactive
C[N+]1(CC(=O)c2c3ccccc3cc3ccccc23)CCOCC1	none (no result: VDR inh, Vif-A3F inh)
